The list is not random: actives were taken first. Their share in the collection is about 32%.
CYP2C19 inhib: blockers of cytochrome P450 2C19 activity – biochemical, luminescence, ADME assay, primary screen | 96,000 tested, 21% active | CYP2C19 Supersomes, luciferin-H EGE luminescence, 30 min | inhibition, % at 5 µM | P33261;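 active means CYP2C19 inhibition above a set limit at 5 µM in the primary screen, cut at about 50% in these data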;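 further: plate controls were negative control wells for no effect and 2.5 mM tranylcypromine positive control for full effect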
Target sequence (P33261 whole entry, looked up): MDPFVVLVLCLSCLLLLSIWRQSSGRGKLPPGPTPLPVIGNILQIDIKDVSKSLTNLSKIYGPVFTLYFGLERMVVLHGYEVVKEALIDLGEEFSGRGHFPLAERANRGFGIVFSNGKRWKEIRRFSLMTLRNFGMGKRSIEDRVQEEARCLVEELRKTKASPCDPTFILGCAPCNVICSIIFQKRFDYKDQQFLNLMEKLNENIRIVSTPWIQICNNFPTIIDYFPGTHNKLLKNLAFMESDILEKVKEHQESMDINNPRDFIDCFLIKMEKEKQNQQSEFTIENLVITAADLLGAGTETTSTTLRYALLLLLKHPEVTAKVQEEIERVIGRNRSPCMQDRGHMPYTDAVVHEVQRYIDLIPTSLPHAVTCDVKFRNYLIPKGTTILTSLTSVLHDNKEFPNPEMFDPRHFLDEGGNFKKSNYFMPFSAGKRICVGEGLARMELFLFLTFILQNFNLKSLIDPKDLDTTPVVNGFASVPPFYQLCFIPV
PostGolgi yeast: phenotypic screen on post-Golgi transport, primary screen; 98,000 tested, 0.9% active; inhibition, % at 10 µM; AID 739, 2007; post-Golgi transport phenotypic cell assay;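 further: yeast cells grown in 1536-well plates; yeast grown about 18 h at 30C before absorbance read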
PostGolgi ctrl: growth inhibition of yeast control strain, primary screen, counter-screen for post-Golgi transport modulator project; 98,000 tested, 5% active; inhibition, % at 10 µM; efflux-deficient yeast background strain, growth absorbance A615, 16 h
CYP2C19 act: human CYP2C19 activators, primary screen, biochemical, luminescence; Cytochrome P450 2C19 (Homo sapiens), P33261; recombinant CYP2C19, luciferin-H EGE luminescence; active compounds read high; 0 = fully inhibited enzyme, 1 = untreated enzyme; activation factor at 5 µM; 96,000 tested, under 10 active; AID 1025, 2008;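 active means activation factor of at least 2 at 5 µM in the primary screen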;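 further: 0 = wells with 2.5 mM tranylcypromine and 1 = vehicle-only wells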
CYP2C9 inhib: blockers of cytochrome P450 2C9 activity – biochemical, luminescence, ADME assay, primary screen; P11712; CYP2C9 Supersomes, luciferin-H conversion; inhibition, % at 5 µM; 96,000 tested, 20% active; AID 777, 2007;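 active means blocking of liver enzyme CYP2C9 beyond about 50% at 5 µM, limit read from the data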
CYP2C9 act: human CYP2C9 activators, primary screen, biochemical, luminescence; activation factor at 5 µM; Cytochrome P450 2C9 (Homo sapiens), P11712; 96,000 tested, 1.4% active; AID 1024, 2008; recombinant CYP2C9, luciferin-H conversion; active compounds read high; factor 1 = untreated enzyme, 0 = blocked;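 active means activation factor of 2 or more for CYP2C9 at a 5 µM dose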;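 further: 0 = sulfaphenazole-blocked wells and 1 = vehicle-only wells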
Numbers without * were called inactive; . = no result shown. Unless noted, no stated cut-off is given here; in the data, active means inhibition above about 30%; inactive means the rest.

SMILES | CYP2C19 inhib | PostGolgi yeast | PostGolgi ctrl | CYP2C19 act | CYP2C9 inhib | CYP2C9 act
CCOC(=O)CCc1c(C)nc2c(c(C)nn2C(C)(C)C)c1C | 30 | -7 | 4 | 0.7 | 14 | 0.9
O=C(c1ccc(-c2ccc(Cl)cc2)o1)N1CCN(c2ccc([N+](=O)[O-])cc2Cl)CC1 | 70* | -12 | 9 | 0.3 | 92* | 0.1
COC(=O)C1=C(C)NC(=O)C1(NS(=O)(=O)c1ccc(NC(C)=O)cc1)C(F)(F)F (stereo not given) | 38 | 1 | -8 | 0.6 | 8 | 0.9
Cc1[nH]c2ccc3c(ncn3CCC#N)c2c1C | 2 | 0 | 19 | 1 | 11 | 0.9
CSc1ccccc1NS(=O)(=O)c1ccccc1 | 87* | -3 | 7 | 0.1 | -360 | 4.6*
CCCc1cc(=O)n2[nH]c(NCc3c(F)cccc3Cl)nc2n1 | 13 | -3 | 2 | 0.9 | 47 | 0.5
Cc1ccc(-n2c(C)c3c(C)nnc(C)c3c2C)cc1 | 58* | . | . | 0.4 | -14 | 1.1
Cc1ccc(NC(=O)CN2CCCN(S(=O)(=O)c3ccc(Br)s3)CC2)cc1 | 91* | 16 | 33* | 0.1 | 31 | 0.7
CCN(CC(=O)Nc1ccc2c(c1)OCO2)Cc1nc2ccccc2c(=O)[nH]1 | 77* | -8 | 31* | 0.2 | 81* | 0.2
CS(=O)(=O)c1ccc2nc(NC(=O)CC3CCCC3)sc2c1 | -3 | -12 | 2 | 1 | 9 | 0.9
Cc1ccc2nc(-c3ccc(O)cc3)c(Nc3ccc4c(c3)OCCO4)n2c1 | 42 | -1 | 3 | 0.6 | 47 | 0.5
Cc1ccc(-n2nc(C(=O)O)c3ccccc3c2=O)cc1C | -12 | 2 | -6 | 1.1 | 15 | 0.9
COc1ccc(NCC(=O)Nc2ccc(C#N)cc2)cc1Cl | 69* | -13 | 7 | 0.3 | 69* | 0.3
O=C(CCc1c[nH]c2ccccc12)NCc1ccc2c(c1)OCO2 | 92* | -2 | 8 | 0.1 | 19 | 0.8
Cc1ccc(C(C)NC(=O)c2c(C)noc2C)cc1C (stereo not given) | 61* | 4 | 12 | 0.4 | 24 | 0.8
COC(=O)C1=C(N)Oc2cc(C)n(C)c(=O)c2C1c1ccc(Cl)cc1 (stereo not given) | -6 | 19 | 3 | 1.1 | -25 | 1.3
CCOC(=O)/C(=N/Nc1ccc(Cl)cc1)S(=O)(=O)c1ccccc1 | 12 | 9 | 22 | 0.9 | 20 | 0.8
CCCC(NS(=O)(=O)c1ccc(Br)cc1)C(=O)O (stereo not given) | 25 | 1 | -6 | 0.8 | 18 | 0.8
CC1=CC=CC2=NC(=O)CC(C)(C(=O)N(CC(=O)NC3CCCC3)c3ccccc3C)N12 (stereo not given) | 2 | -9 | 0 | 1 | 0 | 1
CN(C)c1ccc(Nc2nc(-c3cccnc3)cs2)cc1 | 81* | 3 | -2 | 0.2 | 46 | 0.5
COc1ccc(Cn2c(CCC(=O)Nc3ccccc3)nc3cccnc32)cc1 | 21 | 5 | 20 | 0.8 | -3 | 1
COCCn1c(C)cc(C(=O)COC(=O)c2ccc(NC(=O)CC#N)cc2)c1C | -3 | 1 | -2 | 1 | -13 | 1.1
COc1ccc(CN(C(=O)CN2C(=O)C(C)Oc3ccccc32)C2CCCC2)c(OC)c1 (stereo not given) | 81* | -5 | 13 | 0.2 | 88* | 0.1
C=CCn1c(SCc2nc3ccccc3[nH]2)nnc1-c1ccc(OC)cc1 | 81* | -3 | -3 | 0.2 | 22 | 0.8
O=C(NNC1=C(C(=O)C(F)(F)F)CCC1)c1ccc(Br)cc1 | 7 | 2 | -1 | 0.9 | 69* | 0.3
SMILES | CYP2C19 inhib | PostGolgi yeast | PostGolgi ctrl | CYP2C19 act | CYP2C9 inhib | CYP2C9 act
O=C(NCCCN1CCOCC1)c1cc(-c2ccc(Br)cc2)on1 | -11 | 5 | 4 | 1.1 | -1 | 1
CC(C)(C)n1nnnc1C(c1cccnc1)N(Cc1ccccc1)Cc1cccs1 (stereo not given) | 48 | -3 | 21 | 0.5 | 61* | 0.4
COCC(=O)Nc1cc(C(=O)Nc2ccccc2C)ccc1Cl | 17 | -2 | 7 | 0.8 | 30 | 0.7
COC(=O)CN(c1cccc(F)c1)S(C)(=O)=O | 0 | -4 | 10 | 1 | 8 | 0.9
COc1cc(C(C#N)N2CCCCC2)ccc1O (stereo not given) | 6 | 6 | 25 | 0.9 | 16 | 0.8
O=C(Nc1ccccc1Br)C1CCC(=O)N1Cc1ccccc1Cl (stereo not given) | 22 | 1 | 11 | 0.8 | 45 | 0.6
Oc1c(Cl)cc(Cl)cc1C(C#Cc1ccccc1)N1CCOCC1 (stereo not given) | 24 | 7 | 26 | 0.8 | 67* | 0.3
Cc1cc(C)c(S(C)(=O)=O)c(Sc2ccc(Cl)cc2)n1 | 45 | 16 | 31* | 0.5 | 65* | 0.3
CCOC(=O)c1sc2nc(N3CCOCC3)c3c(c2c1N)CCN(Cc1ccccc1)C3 | -4 | 4 | 17 | 1 | 9 | 0.9
Cc1ccc(OC(=O)C(F)(F)F)c2c1NCCC2 | 36 | -2 | 9 | 0.6 | 15 | 0.9
COc1ccccc1NC(=O)c1csc2c1CCCC2 | 38 | 0 | 3 | 0.6 | -144 | 2.4*
CCOC(=O)CC1C(=O)NCCN1C(=O)c1c(F)cccc1F (stereo not given) | 1 | 6 | 2 | 1 | 12 | 0.9
CC(=O)OCc1c(C(F)(F)F)nn(C)c1Oc1ccccc1 | 92* | 10 | 2 | 0.1 | 22 | 0.8
CCS(=O)(=O)c1ccc2oc(SCC(=O)NC3CCCC(C)C3C)nc2c1 (stereo not given) | 52* | -3 | 1 | 0.5 | 46 | 0.5
N=c1c2c(-c3ccccc3)c(-c3ccccc3)oc2ncn1CCN1CCOCC1 | 40 | 1 | 72* | 0.6 | 42 | 0.6
O=C(O)c1ccc(CSCc2ccccc2F)o1 | 3 | -3 | 5 | 1 | -1 | 1
CCOc1[nH]n(-c2ccc(Cl)cc2)c(=O)c1C=Nc1ccc(C)cc1 | 2 | -5 | -2 | 1 | 14 | 0.9
CC(C)(C)C(=O)c1no[n+]([O-])c1/C(=N/O)C(C)(C)C | 59* | -8 | 23 | 0.4 | 12 | 0.9
CCc1nnc(NC(=O)CSc2nnc(Cc3ccccc3)n2Cc2ccccc2)s1 | 28 | -2 | 1 | 0.7 | 43 | 0.6
O=C(O)Cn1c(SC2CCCCC2)nc2ccccc21 | 7 | 2 | -5 | 0.9 | 13 | 0.9

Bioassay records from PubChem BioAssay.
